Results filed as inconclusive are left out. Where a call stands in place of a potency, no number is given. Active and inactive are the calls of the source. The call rests on the fitted dose curve; in most records, active means well fitted inhibition curve with a large enough effect; inconclusive means small, poorly fitted or top-dose-only effect; inactive means flat fitted curve, though single readings scatter.
Target: Luciferin 4-monooxygenase (Photinus pyralis) (UniProt P08659)
Assay: Biochemical firefly luciferase enzyme assay for NPC (AID 624030); further: nearly all actives have a fitted effect of over 70% in size
Settings: purified P. pyralis luciferase, luminescence, 5 min; series mostly up to 58.6 µM
In short: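 Direct inhibition of firefly luciferase enzyme (10 nM final, 50 mM Tris Acetate) assessed by luminescence within 5 minutes. Percent activity scaled between DMSO and PTC124 positive control, with concentration-effect curves classified by fit quality and response.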
Potency means the concentration at half of the fitted maximal effect.

Chain of Luciferin 4-monooxygenase (Photinus pyralis) (P08659 whole entry, looked up): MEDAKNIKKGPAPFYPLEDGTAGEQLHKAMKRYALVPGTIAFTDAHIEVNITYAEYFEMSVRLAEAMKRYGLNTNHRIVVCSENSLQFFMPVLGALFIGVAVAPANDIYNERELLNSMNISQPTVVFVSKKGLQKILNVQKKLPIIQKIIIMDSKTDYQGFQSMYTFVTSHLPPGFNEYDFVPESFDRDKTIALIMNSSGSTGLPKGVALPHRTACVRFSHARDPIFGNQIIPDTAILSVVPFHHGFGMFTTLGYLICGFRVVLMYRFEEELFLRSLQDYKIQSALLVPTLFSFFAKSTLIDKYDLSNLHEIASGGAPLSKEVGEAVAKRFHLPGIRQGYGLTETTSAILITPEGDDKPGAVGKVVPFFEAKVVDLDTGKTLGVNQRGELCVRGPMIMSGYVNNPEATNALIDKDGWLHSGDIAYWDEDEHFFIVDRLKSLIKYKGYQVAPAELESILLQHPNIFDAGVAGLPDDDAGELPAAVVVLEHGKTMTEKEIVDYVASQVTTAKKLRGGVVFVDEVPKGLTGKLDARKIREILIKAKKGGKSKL

| Structure (SMILES) | Potency |
| --- | --- |
| Clc1ccc2c(c1)C(c1ccccc1)=NCc1nncn1-2 | inactive |
| Nc1nc(N)nc(NC2CC2)n1 | inactive |
| O=C1c2ccccc2C(=O)c2ccccc21 | inactive |
| CCOC(=O)CC(SP(=S)(OC)OC)C(=O)OCC (stereo not drawn) | inactive |
| COc1cc(OC)c(OC)cc1C=O | inactive |
| Clc1cccc(SC2CCNCC2)n1 | inactive |
| O=C(Nc1ccc(Br)cc1)c1cc(Br)cc(Br)c1O | 11.4 µM (active) |
| COP(=S)(OC)Oc1cc(Cl)c(Cl)cc1Cl | inactive |
| Nc1ccccc1C(=O)O | inactive |
| CCC(C)(C)c1ccc(O)cc1 | inactive |
| CC(C)NC(C)C | inactive |
| O=C1c2ccccc2C(=O)C1C(=O)C(c1ccccc1)c1ccccc1 | inactive |
| O=C1Nc2ccc(Cl)cc2C(c2ccccc2Cl)=NC1O (stereo not drawn) | inactive |
| CC1(C)C(C=C(Cl)Cl)C1C(=O)OC(C#N)c1cccc(Oc2ccccc2)c1 (stereo not drawn) | inactive |
| C[C@]12CCC(=O)C=C1CC[C@@H]1[C@@H]2CC[C@@]2(C)[C@H]1CC[C@]2(C)O | inactive |
| CN1CCC(O)(c2ccc(F)cc2)C(C(=O)c2ccc(F)cc2)C1 (stereo not drawn) | inactive |
| Nc1ccccc1 | inactive |
| CN1C[C@H](C(=O)N[C@]2(C)O[C@@]3(O)[C@@H]4CCCN4C(=O)[C@H](Cc4ccccc4)N3C2=O)C=C2c3cccc4[nH]cc(c34)C[C@H]21 | inactive |

From PubChem BioAssay (NCATS)
